From PubChem BioAssay
D2 antagonist = antagonizes the human D2 dopamine receptor; HEK293 TREx D2 cells, calcium flux, dopamine EC80; inhibition, % at 10 µM; AID 485344; P14416; hit rate 2% among 340,000; in the data active means inhibition above about 30%; inactive means below that, where a call was filed; further: 0% is about no effect
Target sequence (P14416 whole entry, looked up): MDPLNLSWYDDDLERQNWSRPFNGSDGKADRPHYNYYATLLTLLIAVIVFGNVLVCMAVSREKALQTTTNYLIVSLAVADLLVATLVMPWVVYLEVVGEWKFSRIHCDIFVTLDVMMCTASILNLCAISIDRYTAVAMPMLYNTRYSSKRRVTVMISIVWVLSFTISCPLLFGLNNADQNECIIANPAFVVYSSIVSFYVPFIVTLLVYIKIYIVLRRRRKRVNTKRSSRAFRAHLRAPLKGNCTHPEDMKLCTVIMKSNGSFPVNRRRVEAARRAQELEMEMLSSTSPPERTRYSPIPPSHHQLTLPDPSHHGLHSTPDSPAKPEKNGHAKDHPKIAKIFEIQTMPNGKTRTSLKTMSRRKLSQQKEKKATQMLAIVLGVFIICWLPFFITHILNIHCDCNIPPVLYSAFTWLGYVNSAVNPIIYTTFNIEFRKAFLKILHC
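Tetracycline-induced HEK293 T-REx cells expressing D2 force-coupled to calcium signalling were dye-loaded, exposed to compound for 180 s, then challenged with an EC80 of dopamine; calcium flux was followed kinetically for a further 180 s.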
D2 ag-1 = activates the human D2 dopamine receptor. DiscoveRx PathHunter D2 beta-arrestin, luminescence, 90 min; 100% = 57 uM dopamine signal. activation, % (test concentration not listed). P14416. hit rate 0.084% among 360,000; in the data active means activation above about 40%; inconclusive means between about 15% and that limit
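DiscoveRx PathHunter D2 beta-arrestin cells (2,100/well) attached overnight, then compound-stimulated 90 min at 37 C in HBSS/10 mM HEPES/0.1% Tween-20 buffer; beta-galactosidase complementation read by luminescence after 1 h at ambient temperature. Dopamine 57 uM final (EC100) as control.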
D2 PAM-1 = human D2 receptor positive allosteric modulation. hit rate 0.23% among 360,000. potentiation, % (test concentration not listed). AID 624464. DiscoveRx D2 beta-arrestin cells, luminescence, 90 min; 100% = 57 uM dopamine signal. P14416; in the data active means potentiation above about 50%; inconclusive means mostly about 30% to 49%
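PathHunter D2 cells, attached overnight at 37 deg C, received compound in DMSO plus dopamine at EC20 (50 nM final) for 90 min at 37 deg C. Beta-arrestin recruitment was read as luminescence after 1 h with detection reagent at ambient temperature.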
D2 ag-2 = agonists of human D2 dopamine receptor | P14416 | HEK293 T-REx D2 cells, calcium flux agonist mode | activation, % at 2 µM | hit rate 0.53% among 340,000 | AID 485358;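 active means activation over 3 SD above normal in the single-dose calcium agonist read, cut at about 30% in these data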; further: 0% is about no effect
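HEK293 Trex D2 cells, tetracycline-induced, o/n 30 C 5% CO2; no-wash Ca dye, RT 30–90 min; 10-cycle baseline, 23 nl cpd added, kinetic Ca read 180 s; agonist hits = positive Ca response.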
D2 PAM-2 = positive allosteric modulators of human D2 dopamine receptor; AID 485347; HEK293 T-REx D2, calcium flux, EC20 dopamine potentiation; potentiation, % at 10 µM; hit rate 0.34% among 340,000;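 active means potentiation over 3 SD above the plate norm, cut at about 30% in these data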; further: 0% is about no effect
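Calcium flux readout, no-wash dye, 1 read/s. Inducible HEK293 Trex D2 line, overnight 30 C. Compound alone 180 s (agonist flags), then EC20 dopamine, another 180 s to score potentiation.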
Numbers without * were called inactive. This is a sample that favours compounds with a hit; in the whole collection about 2.4% have one here.

Results for Cn1cc(Cl)c(C(=O)NNC(=S)NCc2ccco2)n1 ?
D2 antagonist: -23; D2 ag-1: 3; D2 PAM-1: -9; D2 ag-2: 2; D2 PAM-2: -3

What do the screens show for `CCOc1ccc(N=C2NC(=O)C(CC(=O)Nc3ccccc3)S2)cc1` (configuration not stated)?
D2 antagonist: -2; D2 ag-1: -5; D2 PAM-1: 1; D2 ag-2: -1; D2 PAM-2: 39*

Results for Cc1ccc2[nH]c3c(c2c1)CNCC3 ?
D2 antagonist: 3; D2 ag-1: 0; D2 PAM-1: -22; D2 ag-2: 1; D2 PAM-2: -7

Results for COc1ccc(NC(=O)c2ccc(-n3cccn3)c([N+](=O)[O-])c2)cc1 ?
D2 antagonist: 45*; D2 ag-1: -1; D2 PAM-1: 5; D2 ag-2: 0; D2 PAM-2: -5

How did COc1cccc(C(=O)Oc2c(Sc3ccc(C)cc3)c(C)nn2C(C)(C)C)c1OC do in these assays?
D2 ag-2: 2; D2 PAM-2: -11

What do the screens show for `Cc1cccc(N(C)S(=O)(=O)c2nnc(NC(=O)C(C)Oc3ccccc3)s2)c1` (configuration not stated)?
D2 ag-2: 0; D2 PAM-2: -5

Results for Cc1cc(C)c(S(=O)(=O)NCCOc2ccccc2)c(C)c1-n1cnnn1 ?
D2 antagonist: -30; D2 ag-1: -2; D2 PAM-1: -1; D2 ag-2: 3; D2 PAM-2: 41*

How did CC(C)(Cc1ccc(O)cc1)NC(=O)CC(=O)N=Nc1c(O)[nH]c2ccc(Br)cc12 do in these assays?
D2 antagonist: 3; D2 ag-1: 2; D2 PAM-1: -11; D2 ag-2: 31*; D2 PAM-2: -16

Results for COc1cccc(NC(=O)C(C)n2c(=O)cc(C(F)(F)F)c3c(C)nn(C)c32)c1 (configuration not stated) ?
D2 ag-2: 0; D2 PAM-2: -14

How did CCCN1CC=C2C(C#N)=C(N)C(C#N)(C#N)C(c3cccc(OC)c3OC)C2C1 (configuration not stated) do in these assays?
D2 antagonist: 5; D2 ag-1: -3; D2 PAM-1: -25; D2 ag-2: 57*; D2 PAM-2: -15

How did COC(=O)CN1C(c2ccc(OC)cc2)=Nc2ccc(Cl)cc2C1c1ccccc1 (configuration not stated) do in these assays?
D2 antagonist: 91*; D2 ag-1: 3; D2 PAM-1: 9; D2 ag-2: 1; D2 PAM-2: -24

How did COc1ccc(-c2ccc(SCc3cccnc3)nn2)cc1OC do in these assays?
D2 ag-1: 1; D2 PAM-1: 54*

Results for CCOC(=O)c1cccc(NC(=O)NC(C)c2c(-n3cccc3)sc3c2CCN(C)C3)c1 (configuration not stated) ?
D2 ag-2: -1; D2 PAM-2: 1

What do the screens show for `O=C(NCCC1=CCCCC1)C1CCN(c2nnc(-n3cccc3)s2)CC1`?
D2 antagonist: 48*; D2 ag-1: -4; D2 PAM-1: -1; D2 ag-2: 0; D2 PAM-2: -8

How did CCOC(=O)C1(CCc2ccccc2)CCN(C(=O)CN2CCOC2=O)CC1 do in these assays?
D2 antagonist: 37*; D2 ag-1: -2; D2 PAM-1: -1; D2 ag-2: 0; D2 PAM-2: 13

What do the screens show for `Cc1ccc(OCc2ccoc2C(=O)O)cc1C`?
D2 antagonist: 30*; D2 ag-1: -1; D2 PAM-1: -5; D2 ag-2: -1; D2 PAM-2: -5

Results for CC1(C)Cc2c(ccc3ccccc23)/C(=C/C(=O)N2CCCCC2)N1 ?
D2 antagonist: 33*; D2 ag-1: -4; D2 PAM-1: -6; D2 ag-2: 0; D2 PAM-2: 19

How did COc1ccc(OC)c(-c2nn(-c3ccccc3)cc2C(=O)NCC(c2ccco2)N2CCCC2)c1 (configuration not stated) do in these assays?
D2 antagonist: 36*; D2 ag-1: -3; D2 PAM-1: -35; D2 ag-2: 0; D2 PAM-2: -20

Results for O=C(Oc1ccc(-c2ccccc2)cc1)N1CCOCC1 ?
D2 antagonist: 5; D2 ag-1: 1; D2 PAM-1: -1; D2 ag-2: 0; D2 PAM-2: 3

How did COc1cc(C(=O)NCC(=O)N/N=C/c2ccc(-c3ccc([N+](=O)[O-])cc3)o2)cc(OC)c1OC do in these assays?
D2 antagonist: -16; D2 ag-1: 5; D2 PAM-1: 4; D2 ag-2: -1; D2 PAM-2: -4

What do the screens show for `CCOC(=O)N1CCN(Cc2ccccn2)CC1`?
D2 antagonist: 14; D2 ag-1: -1; D2 PAM-1: -3; D2 ag-2: 0; D2 PAM-2: 44*

How did Cc1coc2cc3oc(=O)c(CCC(=O)NCc4ccc(Cl)cc4)c(C)c3cc12 do in these assays?
D2 ag-2: -1; D2 PAM-2: -32
